Data reported in PubChem BioAssay AID463190 (Sanford-Burnham Center for Chemical Genomics, 2010).
The campaign covered roughly 330,000 compounds. About 7,300 (2.2%) were called active. The sample holds actives, similar compounds and a random draw of the others, so the mix is not that of the screen.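 How the source made its calls: active means inhibition of at least 40%; inactive means the rest.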

assay: growth inhibition of tim10-1 ts yeast – luminescence, uHTS, primary screen (AID 463190);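 further: mutant grown at 25 °C; 0% = DMSO wells with yeast and 100% = wells holding no yeast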; settings: S. cerevisiae tim10-1 ts strain growth, BacTiter-Glo, 24 h; at 20 µM; active compounds read high

inhibition, active:
CCN1/C(=C\c2ccc3ccccc3[n+]2CC)Sc2cc(C)ccc21 65.2%
CN1c2ccccc2-c2nc3ccccc3n2C1c1ccco1 (stereo not given) 42.1%
CCOC(=O)c1c(-c2ccccc2)oc2ccc(OCC(=O)NN)cc12 45.4%
Clc1ccccc1CSc1nnc(-c2ccco2)c(-c2ccco2)n1 41.7%

inhibition, inactive:
CCC(C)[C@@H](C(=O)N1CCNCC1)n1cc(CCCCN)nn1 (stereo not given in full) -13.3%
COc1ccccc1CCNC(=O)c1c(C)nn(CC(C)C)c1Cl 16.6%
ONC(=Nc1ccccc1)c1ccccc1Cl 18.6%
CCOc1ccccc1-n1c(SCC(=O)NCc2ccco2)nnc1-c1ccncc1 8.51%
CC(C)N(C(=O)Cn1cc(S(=O)(=O)CC(=O)N2CCOCC2)c2ccccc21)C(C)C -3.3%
CCOC(=O)/C(N=Nc1cc(C(=O)O)cc(C(=O)O)c1)=C(\O)CCl 11%
CC(C)(C)c1cc(C(=O)N/N=C/c2ccc([N+](=O)[O-])s2)n[nH]1 32%
CCc1cc(C(=O)c2ccc(OC)cc2)c(NC(=O)CN2CCN(C)CC2)s1 17.7%
CCOC(=O)c1c(NC(=O)c2ccc(S(=O)(=O)N(C)CC3CCCO3)cc2)sc2c1CC(C)(C)NC2(C)C (stereo not given) 3.46%
O=C(c1ccco1)N1CCN(C(=O)c2cc(-c3ccccc3F)no2)CC1 26%
Cc1nn(Cc2ccccc2)c2c1C(c1ccccc1)C(C#N)=C(N)O2 (stereo not given) 30.9%
Cc1ccc(C(=O)OC2=CC(=O)CC(C)(C)C2)cc1 31%
Fc1cccc2ncnc(OCc3ccccc3)c12 5.91%
CS(=O)(=O)N(Cc1ccccc1)c1ccc(C(=O)NN=C2CCCCCC2)cc1 17.2%
O=C(NCc1ccco1)/C(=C/c1cccc([N+](=O)[O-])c1)NC(=O)c1ccco1 15.4%
CCc1ccc(NC(=O)NC(C)c2ccc3c(c2)OCO3)cc1 (stereo not given) 2.45%
CC(=O)N1N=C(c2ccccc2)OC1c1cccnc1 (stereo not given) 7.21%
NS(=O)(=O)c1ccc(N2C(=O)C3C4CC(C(Br)C4Br)C3C2=O)cc1 (stereo not given) -7.31%
COc1ccc(C(=O)CN2C(=O)NC3(CCc4ccccc43)C2=O)c(OC)c1 (stereo not given) -9.01%
COc1ccc(C)cc1Nc1n[n+](-c2ccccc2)c(-c2cccc(Cl)c2Cl)s1 22.9%
CCC1(C)NC(=O)N(CC(=O)N2CCN(c3cccc(Cl)c3)CC2)C1=O (stereo not given) 9.91%
